High-throughput results: PubChem BioAssay, National Center for Advancing Translational Sciences (NCATS)
Sfp PPTase inh = qHTS Assay for Inhibitors of Bacillus subtilis Sfp phosphopantetheinyl transferase (PPTase); hit rate 3.5% among 310,000; Biochemical Sfp PPTase activity, qHTS; Potency, µM, for the others: largest response in the series, negative = inhibition, usual class: inhibitors; 4'-phosphopantetheinyl transferase ffp (Bacillus subtilis), Q9F4F7;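 further: the enzyme is Sfp with the accession as filed and its product quenches rhodamine fluorescence; 0% = enzyme reaction without inhibitor and -100% = no enzyme wells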
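Fluorescence-quenching assay with 15 nM Sfp, 5 uM rhodamine-CoA and 12.5 uM BHQ-2-labelled ybbR peptide in pH 7.6 Hepes/MgCl2 buffer. Enzyme was pre-incubated with compound for 15 min at room temperature. Rate was taken from the 30-min fluorescence change (525/598 nm).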
BAZ2B inh = qHTS Assay for Inhibitors of BAZ2B; Bromodomain adjacent to zinc finger domain protein 2B (Homo sapiens), Q9UIF8; AlphaScreen BAZ2B-H3K14Ac peptide displacement; Potency, µM (titrated, usually from 114 µM), without a hit: at the top dose activity change, negative = inhibition, most hits filed as inhibitors; hit rate 4.4% among 360,000; AID 504333, 2011; further: on the % scale 0 is the no-effect control and ±100 the full control effect; nearly all actives have a fitted effect of over 60% in size
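AlphaScreen displacement: compounds (up to 110uM) incubated 30 min at room temperature with a preformed 50 nM BAZ2B/50 nM biotinylated H3K14Ac peptide complex in PBS pH 7.4 with Tween-20. Donor and acceptor beads at 10 ug/mL final added, 20 min light-protected before reading.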
JMJD2A Tudor = qHTS Assay for Inhibitors of JMJD2A-Tudor Domain; Potency, µM (top dose mostly 114 µM), for inactives: at the highest dose activity change, negative = inhibition, most hits filed as inhibitors; AID 504339, 2011; AlphaScreen JMJD2A-Tudor / H3K4me3 peptide binding; hit rate 4.4% among 390,000; Lysine-specific demethylase 4A (Homo sapiens), O75164; further: on the % scale 0 is the no-effect control and ±100 the full control effect; nearly all actives have a fitted effect of over 50% in size
HP1b chromo inh = HTS for Inhibitors of HP1-beta Chromodomain Interactions with Methylated Histone Tails. AlphaScreen HP1-beta / biotin-H3K9me3 peptide binding. Potency, µM (series often up to 114 µM), for inactives: at the top dose activity change, negative = inhibition, most hits filed as inhibitors. hit rate 0.56% among 390,000. Chromobox protein homolog 1 (Homo sapiens), P83916; further: nearly all actives have a fitted effect of over 70% in size
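Compound inhibition of the preformed complex between 50 nM HP1-beta and 50 nM biotinylated H3K9me3 peptide was read by AlphaScreen. Buffer was PBS pH 7.4 with 0.01% Tween-20. Incubations ran 30 min at room temperature, with 10 ug/mL donor/acceptor beads.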
G9a block = qHTS Assay for Inhibitors of Histone Lysine Methyltransferase G9a. AID 504332, 2011. G9a H3K9 monomethylation, AlphaScreen, 2 h. Potency, µM (highest dose often 102 µM), without a hit: at the top dose activity, negative = inhibition, actives largely listed as inhibitors. hit rate 8.8% among 350,000; further: on the % scale 0 is the no-effect control and ±100 the full control effect; nearly all actives have a fitted effect of over 75% in size
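Methyltransferase reactions run at room temperature for 2 h (20 nM enzyme, 500 nM biotin-H3K9 peptide, 20 uM SAM) after a 15 min compound preincubation; product detected by AlphaScreen beads and anti-H3K9me1 antibody.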
PLK1 PBD block = qHTS for Inhibitors of PLK1-PDB (polo-like kinase 1 - polo-box domain): Primary Screen; Serine/threonine-protein kinase PLK1 (Homo sapiens), P53350; Plk1 PBD binding of FITC phosphopeptide, fluorescence polarization; Potency, µM, for the others: max response, negative = inhibition, usual class: inhibitors; hit rate 2.8% among 360,000; AID 720504, 2013; further: series mostly up to about 57 µM; on the % scale 0 is the no-effect control and ±100 the full control effect; nearly all actives have a fitted effect of over 65% in size
Target sequence (P53350 whole entry, looked up, the tested form may be a part): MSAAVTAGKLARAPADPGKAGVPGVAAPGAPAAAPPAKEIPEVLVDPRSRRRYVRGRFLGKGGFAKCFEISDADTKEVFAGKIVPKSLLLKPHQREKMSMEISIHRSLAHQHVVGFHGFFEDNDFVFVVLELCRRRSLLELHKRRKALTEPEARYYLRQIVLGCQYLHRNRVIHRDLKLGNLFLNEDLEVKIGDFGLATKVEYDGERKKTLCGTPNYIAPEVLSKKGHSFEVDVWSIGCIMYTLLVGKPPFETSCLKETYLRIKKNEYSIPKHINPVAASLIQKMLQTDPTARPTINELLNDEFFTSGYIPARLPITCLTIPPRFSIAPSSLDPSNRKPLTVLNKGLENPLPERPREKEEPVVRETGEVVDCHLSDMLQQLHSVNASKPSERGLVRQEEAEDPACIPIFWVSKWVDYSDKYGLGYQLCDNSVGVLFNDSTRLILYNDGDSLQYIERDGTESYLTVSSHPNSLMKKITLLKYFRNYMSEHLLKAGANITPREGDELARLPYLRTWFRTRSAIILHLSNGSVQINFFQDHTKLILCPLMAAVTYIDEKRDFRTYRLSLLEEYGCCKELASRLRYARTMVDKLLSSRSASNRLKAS
* hit, by the source's call; ? = inconclusive; . = no result given; [ ] = dose if it differs, or a comment. This is a sample that favours compounds with a hit; in the whole collection about 12% have one here. The call rests on the fitted dose curve; in most records, active means well fitted curve in the direction sought with a large enough effect; inconclusive means small, poorly fitted or top-dose-only effect, or another doubt; inactive means no such curve, though single readings can be large; an effect the other way counts as inactive or inconclusive. Potency means the concentration at half of the fitted maximal effect.

SMILES	Sfp PPTase inh	BAZ2B inh	JMJD2A Tudor	HP1b chromo inh	G9a block	PLK1 PBD block
N#Cc1ccc(OCC(=O)OCC(=O)Nc2ccc(N3CCOCC3)cc2)cc1	.	12%	-20%	4%	?	-10%
CC(C)CN(C(=O)COC(=O)c1cc2c(s1)CCC2)C1CCS(=O)(=O)C1 (configuration not stated)	1%	56µM*	?	-12%	-34%[59 µM]	?
CC1CCC(NC(=O)c2ccc3c(c2)N(Cc2cccc(Cl)c2)C(=O)c2ccccc2S3(=O)=O)CC1 (configuration not stated)	.	1%	-9%	0%	-8%[59 µM]	.
CCOC1=C2[C@@H](CN(S(=O)(=O)c3ccc(C)cc3)[C@H]2c2cccc3ccccc23)[C@H]2C(=O)N(C)C(=O)[C@H]2C1	.	.	.	.	.	-7%
CCCOc1cccc(C2C(C(=O)c3ccco3)=C(O)C(=O)N2CCN(CC)CC)c1 (configuration not stated)	0%	0%	-20%	32%	?	-6%
CCOC(=O)N1CCN(C(=O)CSc2ccccc2)CC1	-10%	2%	10%	44%	-18%[59 µM]	15µM*
COc1ccc(CN2CCC(n3nccc3NC(=O)CCc3ccccc3)CC2)c(C)c1C	-2%	-9%	-5%	41%	.	-9%
CCOC(=O)c1cccc(C2=CC(=O)C[C@H](c3ccc(Cl)cc3)C2)c1	.	3%	-8%	43%	-7%[2.33 µM]	2%
C#CCOCCOCCOCCNc1nc(N2CCN(C(=O)[C@H](CC(N)=O)n3cc([C@@H](N)C(C)C)nn3)CC2)nc(N2CCN(C(=O)[C@H](CC(N)=O)n3cc([C@@H](N)C(C)C)nn3)CC2)n1	.	.	25µM*	37%	.	-2%
COc1ccc(Cl)cc1NC(=O)c1cc(=O)c2cc(C)cc(C)c2o1	.	1%	2%	54%	8%[59 µM]	.
CCc1cccc(NC(=O)c2cnc(SC)nc2-c2ccccc2)c1	.	20%	15%	61%	3%[59 µM]	.
Cc1oc2ncnc(N3CCCCC3)c2c1C(=O)N1CCN(c2cccc(C(F)(F)F)c2)CC1	.	-11%[57.1 µM]	-29%	-18%	-35%[59 µM]	.
CC(C)(CCl)C(=O)Nc1ccc(OC(F)(F)F)cc1	13%	10%	1%	61%	-1%	0%
Cc1ccc(SCC(=O)N(C)CC(=O)Nc2cccc(F)c2)c(C)c1	.	7%	-4%	24%	-5%	?
O=C(CN1C(=O)C2(SCC(=O)N2c2ccc(Cl)cc2)c2ccccc21)NCCc1ccccc1 (configuration not stated)	.	1%[57.1 µM]	-12%	40%	-5%[59 µM]	.
Cc1cccn2c(=O)c(/C=C(\C#N)S(=O)(=O)c3ccccc3)c(N3CCN(C)CC3)nc12	2%	-33%	-25%	-1%	?	-6%
O=C(CCC(=O)c1ccccc1)Nc1ccccc1OC(F)F	18%	6%	-2%	44%	-7%	4%
O=C(Cn1nc(Cl)nc1Cl)Nc1ccccc1	7%	1%	0%	16%	50µM*	-1%
Nc1nnc(-c2ccc(Cl)c(Cl)c2)s1	3%	-14%	-5%	20%	45µM*	-6%
CN(C(=O)CSc1nnc(-c2ccccc2)n1C)C1CCS(=O)(=O)C1 (configuration not stated)	11%	-2%	-29%	4%	21%[12.7 µM]	27µM*
N=C1/C(=C\c2ccc(SCc3ccco3)o2)C(=O)N=C2SC=NN12	79µM*	?	?	0%	2%[59 µM]	?
